Bioassay records: PubChem BioAssay, several laboratories
Peg3 promoter: Peg3 promoter activity inhibition; AID 588405; inhibition, % at 20 µM; HeLa PEG-Prom luciferase reporter, luminescence, overnight; hit rate 1.7% among 360,000;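 active = inhibition of at least 50% at 20 µM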
PAX8 inh HTS: lowers PAX8-driven luciferase in RMG-I cells. RMG-I TPO-luciferase reporter, SteadyGlo, 24 h. inhibition, % at 12.6 µM. hit rate 1.2% among 360,000. AID 652154;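 active = mean replicate inhibition at least 60% with every replicate also reaching 60%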;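 also: luciferase light reporting Pax8 driven TPO promoter activity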
Shn3 inh set2: inhibitors of Schnurri-3 3'UTR reporter in osteoblasts; hit rate 0.52% among 360,000; inhibition, % at 12.5 µM; Clone20 osteoblast Shn3 3'UTR firefly luciferase, 24 h;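 active = mean inhibition of at least 75% with every replicate also reaching 75%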
ABHD5 PLIN5 PPI: inhibitors of human ABHD5-perilipin-5 interaction. hit rate 0.78% among 360,000. Split G. princeps luciferase complementation, luminescence, 4 h. AID 602281. inhibition, % at 4 µM;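 active = inhibition above the mean inhibition across every tested compound plus 3 SD, cut at about 22% in these data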
Target sequence (Q00G26 whole entry, looked up): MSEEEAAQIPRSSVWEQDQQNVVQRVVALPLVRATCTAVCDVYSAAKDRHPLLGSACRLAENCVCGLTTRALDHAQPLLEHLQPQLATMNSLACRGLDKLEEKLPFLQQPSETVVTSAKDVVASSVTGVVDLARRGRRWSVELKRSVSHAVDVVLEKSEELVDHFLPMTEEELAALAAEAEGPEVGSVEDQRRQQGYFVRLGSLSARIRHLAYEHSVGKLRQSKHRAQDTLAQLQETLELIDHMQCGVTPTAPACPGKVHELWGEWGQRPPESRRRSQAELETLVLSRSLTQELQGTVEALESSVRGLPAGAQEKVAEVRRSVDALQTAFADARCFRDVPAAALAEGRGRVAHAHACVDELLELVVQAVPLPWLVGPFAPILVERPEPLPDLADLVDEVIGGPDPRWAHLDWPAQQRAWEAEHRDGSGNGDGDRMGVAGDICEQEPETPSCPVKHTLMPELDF
Target sequence (Q8WTS1 whole entry, looked up): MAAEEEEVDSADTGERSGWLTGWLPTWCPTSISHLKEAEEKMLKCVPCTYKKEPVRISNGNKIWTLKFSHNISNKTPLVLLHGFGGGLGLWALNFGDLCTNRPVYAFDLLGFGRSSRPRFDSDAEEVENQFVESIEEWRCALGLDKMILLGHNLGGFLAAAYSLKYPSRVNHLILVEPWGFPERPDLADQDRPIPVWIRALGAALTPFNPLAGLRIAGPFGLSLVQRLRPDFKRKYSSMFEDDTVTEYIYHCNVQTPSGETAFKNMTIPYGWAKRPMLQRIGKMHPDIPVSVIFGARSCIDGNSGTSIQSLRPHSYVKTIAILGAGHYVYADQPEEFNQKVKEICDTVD
TRPM1 prom inh: reduces MITF-dependent TRPM1 promoter luciferase signal | hit rate 0.83% among 330,000 | inhibition, % at 12.5 µM | AID 488899 | SK-MEL-5 TRPM1 promoter luciferase, 24 h;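 active = mean inhibition across replicates of 60% or more, whatever share of single replicates reaches that level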
EWS-Fli inh: blocks EWS/Fli oncoprotein-driven transcription; A673 NR0B1-luciferase reporter, viability-normalised; inhibition, % at 12.6 µM; hit rate 0.67% among 350,000; AID 651661;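 active = mean inhibition of at least 50% after viability correction, with every replicate also passing that limit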;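 also: firefly luciferase signal divided by Alamar Blue viability fluorescence both relative to DMSO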
Of the large screens only hits and unclear results are named; the others gave an inactive call. Rows were chosen to be rich in hits. Some 3% of all compounds tested hit in one or more screens of this group.

CNC[C@@H]1Oc2ccc(NS(=O)(=O)c3ccc(F)cc3)cc2C(=O)N([C@H](C)CO)C[C@@H]1C	none (no result: Peg3 promoter, Shn3 inh set2, ABHD5 PLIN5 PPI, TRPM1 prom inh)
C[C@@H]1CCCCO[C@H](CN(C)Cc2ccncc2)[C@H](C)CN([C@@H](C)CO)C(=O)c2cc(NC(=O)Nc3ccc(C(F)(F)F)cc3)ccc2O1	PAX8 inh HTS 92.1 (no result: Peg3 promoter, Shn3 inh set2, ABHD5 PLIN5 PPI, TRPM1 prom inh)
COCC#Cc1ccc2c(c1)O[C@@H](CN(C)C(=O)CN(C)C)[C@@H](C)CN([C@@H](C)CO)S2(=O)=O	none (no result: Peg3 promoter, PAX8 inh HTS, Shn3 inh set2, ABHD5 PLIN5 PPI, TRPM1 prom inh)
C[C@@H]1CN([C@H](C)CO)C(=O)Cc2cc(NS(=O)(=O)c3cn(C)cn3)ccc2O[C@H]1CN(C)Cc1ccc(C(F)(F)F)cc1	none (no result: Peg3 promoter, Shn3 inh set2, ABHD5 PLIN5 PPI, TRPM1 prom inh)
COc1ccc(S(=O)(=O)Nc2ccc3c(c2)CC(=O)N([C@H](C)CO)C[C@H](C)[C@H](CN(C)S(=O)(=O)c2ccccc2)O3)cc1	none (no result: Peg3 promoter, Shn3 inh set2, ABHD5 PLIN5 PPI, TRPM1 prom inh)
O=C(N/N=C/c1ccccc1O)C1CC(=O)N(c2ccc(F)cc2)C1 (stereo not given)	Peg3 promoter 51.9
CC(C)C[C@@H](CN1CCC[C@@H]1CN1C(=S)NC[C@@H]1Cc1ccc(O)cc1)N1C[C@H](Cc2ccc(O)cc2)N(CC2CCCCCC2)C1=S	Peg3 promoter 80 (no result: TRPM1 prom inh)
CCOc1cc(/C=N/Nc2cccc(C(=O)O)c2)ccc1OC(=O)c1ccccc1	Peg3 promoter 65, PAX8 inh HTS 67, TRPM1 prom inh 91
COc1ccccc1-c1ccc2c(c1)[C@H]1[C@H](CCN1C(=O)C1CCCCC1)[C@@H](CO)N2	PAX8 inh HTS 90 (no result: Peg3 promoter, Shn3 inh set2, ABHD5 PLIN5 PPI, TRPM1 prom inh)
O=C(NNc1nc2ccccc2s1)Nc1ccc(Cl)c(Cl)c1	PAX8 inh HTS 64.4
C[C@@H]1CCCCO[C@@H](CN(C)Cc2ccc(C(F)(F)F)cc2)[C@@H](C)CN([C@H](C)CO)C(=O)c2cc(NC(=O)Nc3ccc(C(F)(F)F)cc3)ccc2O1	none (no result: Peg3 promoter, Shn3 inh set2, ABHD5 PLIN5 PPI, TRPM1 prom inh)
COC(=O)c1cc(=O)n(CCc2ccccc2)c(=Nc2ccc(F)cc2)s1	none (no result: TRPM1 prom inh)
COc1ccc2c3c([nH]c2c1)[C@@H](CO)N(CC1CCOCC1)CC31CN(C(=O)C2CC2)C1	none (no result: Peg3 promoter, PAX8 inh HTS, Shn3 inh set2, ABHD5 PLIN5 PPI, TRPM1 prom inh)
O=C(Cc1ccccc1)N[C@H]1C=C[C@@H](CC(=O)N2CCOCC2)O[C@@H]1CO	none (no result: Peg3 promoter, Shn3 inh set2, ABHD5 PLIN5 PPI, TRPM1 prom inh)
C=CC[C@]1(C(=O)NCc2ccccc2)COC(c2ccc(OCCCO)cc2)=N1	none (no result: Peg3 promoter, Shn3 inh set2, ABHD5 PLIN5 PPI, TRPM1 prom inh)
CCCC#Cc1cnc2c(c1)C(=O)N([C@H](C)CO)C[C@@H](C)[C@@H](CN(C)C(=O)C1CCCCC1)O2	none (no result: Peg3 promoter, PAX8 inh HTS, Shn3 inh set2, ABHD5 PLIN5 PPI, TRPM1 prom inh)
O=[N+]([O-])c1cc(O)c2ncccc2c1	none (no result: Peg3 promoter, Shn3 inh set2, ABHD5 PLIN5 PPI, TRPM1 prom inh)
O=C(NCC[C@@H]1CC[C@H](NS(=O)(=O)c2ccccc2F)[C@H](CO)O1)c1ccc(F)cc1	none (no result: Peg3 promoter, Shn3 inh set2, ABHD5 PLIN5 PPI, TRPM1 prom inh)
C[C@@H]1CN([C@@H](C)CO)C(=O)Cc2cc(NC(=O)Cc3ccccc3)ccc2O[C@H]1CN(C)Cc1ccc(Oc2ccccc2)cc1	PAX8 inh HTS 72 (no result: Peg3 promoter, Shn3 inh set2, ABHD5 PLIN5 PPI, TRPM1 prom inh)
C/C(=N\NC(=O)C1COc2ccccc2O1)c1ccccn1 (stereo not given)	Peg3 promoter 51, TRPM1 prom inh 83 (no result: EWS-Fli inh)
Cn1c2ccccc2c(=O)c2ccc(C#CC3(O)CCCCC3)cc21	Peg3 promoter 70, EWS-Fli inh 57
CN(C)CCCNc1cc(O)c2ncccc2c1	Peg3 promoter 80.9
CN1CCN(C(=O)C[C@@H]2C=C[C@@H](NC(=O)c3ccc4c(c3)OCO4)[C@@H](CO)O2)CC1	none (no result: Peg3 promoter, Shn3 inh set2, ABHD5 PLIN5 PPI, TRPM1 prom inh)
COCC(=O)N1C[C@@H](C)[C@H](OC)CN(C)C(=O)c2ccc(NC(=O)c3ccc(OC)cc3)cc2OC[C@H]1C	none (no result: Peg3 promoter, Shn3 inh set2, ABHD5 PLIN5 PPI, TRPM1 prom inh)
C[C@@H]1CCCCO[C@@H](CN(C)Cc2ccc(Cl)c(Cl)c2)[C@H](C)CN([C@@H](C)CO)C(=O)c2cc(NC(=O)NC3CCCCC3)ccc2O1	PAX8 inh HTS 68 (no result: Peg3 promoter, Shn3 inh set2, ABHD5 PLIN5 PPI, TRPM1 prom inh)
OCC1OC(n2cnc3c(NCc4ccccc4O)ncnc32)C(O)C1O (stereo not given)	Peg3 promoter 70.7, PAX8 inh HTS 109.1
COc1ccccc1NC(=O)N1C[C@@H]2N[C@H](C1)C2c1ccc(-c2ccc(C#N)cc2)cc1 (stereo not given in full)	none (no result: Peg3 promoter, Shn3 inh set2, ABHD5 PLIN5 PPI, TRPM1 prom inh)
N#CC1=C(N)N2C(=C(C#N)C1c1ccc(Br)cc1)Nc1ccccc12 (stereo not given)	PAX8 inh HTS 98 (no result: Peg3 promoter, Shn3 inh set2, ABHD5 PLIN5 PPI, TRPM1 prom inh)
C[C@@H]1CN([C@H](C)CO)C(=O)c2cccc(NC(=O)Nc3ccc(C(F)(F)F)cc3)c2O[C@H]1CN(C)Cc1ccc2c(c1)OCO2	none (no result: Peg3 promoter, PAX8 inh HTS, Shn3 inh set2, ABHD5 PLIN5 PPI, TRPM1 prom inh)
CC(C)(C)NCC(O)CON=C1c2ccccc2-c2ccccc21 (stereo not given)	Peg3 promoter 84.4
CNC[C@@H]1OCCCC[C@@H](C)Oc2ccc(NC(=O)Nc3ccccc3)cc2C(=O)N([C@@H](C)CO)C[C@H]1C	none (no result: Peg3 promoter, Shn3 inh set2, ABHD5 PLIN5 PPI, TRPM1 prom inh)
C[C@H](CO)N1C[C@H](C)[C@H](CN(C)Cc2ccc(Cl)c(Cl)c2)OCCCC[C@H](C)Oc2ccc(NC(=O)Nc3ccc(C(F)(F)F)cc3)cc2C1=O	PAX8 inh HTS 88 (no result: Peg3 promoter, Shn3 inh set2, ABHD5 PLIN5 PPI, TRPM1 prom inh)
